The values below come from PubChem BioAssay.

Unmarked numbers belong to inactive results.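 How the source made its calls: active means RAM network inhibition above 8.4% in each of two replicates, 3 SD over the compound average; inconclusive means above 8.4% inhibition in only one replicate; inactive means 8.4% inhibition or less in each replicate.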

The experiment can be described thus: RAM signaling pathway blockade in yeast – S. cerevisiae, Pdr1DBD-CYC8 efflux-inhibited sensitized strain, primary screen (AID 1298).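 Further: 0% = DMSO untreated cells without growth and 100% = 10 µM 1-NA-PP1 full growth; higher means more yeast growth rescued from 5-FOA killing.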 As to conditions: S. cerevisiae cbk1-as DSE1-URA3 strain, 5-FOA growth OD615, 2 d; at 50 µM; hits give high values.
For `Cc1c(/C=N/n2cnnc2)c2ccccc2n1C`, the RAM network inhibition was 4.77%.
Turning to `Cn1c(C(=O)N2CCC(C(=O)N3CCOCC3)CC2)cc2sccc21`, the RAM network inhibition is 0.9%.
As for `CCN1CCN(CC(=O)Nc2cccc(C)c2C)C(=O)C1=O`, the RAM network inhibition was 2.6%.
With `CCOC(=O)N1CCN(CC(=O)Nc2cc3c(cc2C(C)=O)OCO3)CC1`, the RAM network inhibition is 2.4%.
The value for `Cc1c(C#N)c2ncn(Cc3ccccc3)c(=O)c2n1-c1ccccc1` was 4.19%; that for `C=C(C)Cn1c(C2CC(=O)N(Cc3ccccc3)C2)nc2ccccc21` (centres undefined) was 2.18%.
As to `COc1ccc(OC)c(NC(=O)COC(=O)c2ccc(S(=O)(=O)N3CCOCC3)cc2)c1`, the RAM network inhibition is 5.32%.
With `OC(COc1cccc2ccccc12)CN1CCN(c2ccccn2)CC1` (centres undefined), the RAM network inhibition was 2.59%.
`Cc1nnc(SCC(=O)NC(C)c2ccccc2)[nH]c1=O` (centres undefined): the RAM network inhibition is 5.85%.
Regarding `CCOC(=O)c1sc(N)nc1-c1ccccc1`, the RAM network inhibition is -2.06%.
`CCP(=O)(c1ccccc1)C(C)(C)O` (centres undefined): the RAM network inhibition is -0.68%.
The value for `Cc1nn(C)c(C)c1NS(=O)(=O)c1ccccc1` was 6.15%; that for `CC(C)c1nnc(NC(=O)c2ccc(S(=O)(=O)N3CCOCC3)cc2)s1` was 6.74%.
For `CCCSC1=N/C(=C\c2ccsc2)C(=O)S1`, the RAM network inhibition is 9.91%.
As for `c1ccc2c(c1)CCCN2c1nc2ccccc2n2cnnc12`, the RAM network inhibition is 4.1%.
Consider `Cn1c(C(=O)NCCN2CCc3ccccc3C2)cc2c(=O)n(C)c3ccccc3c21`, for which the RAM network inhibition is 1.02%.
In the case of `O=C(NCc1cccnc1)c1ccc(CS(=O)(=O)c2ccc(Br)cc2)o1`, the RAM network inhibition was 3.41%.
Take `COc1ccccc1N1CCN(C(=O)CCCC2=NS(=O)(=O)c3ccccc3N2)CC1`: the RAM network inhibition is -0.58%.
The value for `COc1ccc(-c2nc(C#N)c(NCCN(C)C)o2)cc1` was 3.09%; that for `O=C(Nc1cccc(OC(F)(F)F)c1)c1ccc(Br)o1` was 0.92%; that for `Cc1sc2nc(SCC(=O)OC(C)C)n(C)c(=O)c2c1C` was 2.75%.
For the molecule `CNC(=O)CN1C(=O)CSc2nc(C)cc(C)c21`, the RAM network inhibition was 1.73%.
Take `CCSc1nnc(Cn2c(=O)sc3ccccc32)n1-c1ccc(OC)cc1`: the RAM network inhibition is 9.11%.
As to `CCOc1ccccc1NC(=O)CSc1nc2c(c(=O)n1C)SC(C)C2` (centres undefined), the RAM network inhibition is 4.44%.
The value for `CCC(C)NC(=O)CCS(=O)(=O)c1ccc2c(c1)n(C)c(=O)c(=O)n2C` (centres undefined) was 3.76%; that for `COc1ccc(-n2ncc3c(N(C)C4CCCCC4)ncnc32)cc1` was 4.58%.
As for `CCOC(=O)CCc1c(C)n(CC)c2ncnn2c1=O`, the RAM network inhibition was 0.04%.
With `Cc1ccc(S(=O)(=O)N2CCN(Cc3ccccc3C(F)(F)F)CC2)cc1` the figure was 3.06%; with `Cc1nc(N2CCN(C(=O)c3ccco3)CC2)c2c3c(sc2n1)CCC3`, 5%.
As for `CCOC(=O)c1nnn(-c2nonc2N)c1CN(C)Cc1ccccc1`, the RAM network inhibition is 4.2%.
For `O=C(CN1CCOc2ccccc21)NCc1ccc(F)cc1`, the RAM network inhibition was -0.84%.
Consider `NC(=O)CCc1c[nH]c2ccccc12`, for which the RAM network inhibition is 5.98%.
Consider `CC1CC(C)(C)Nc2ccc(OC(=O)c3ccco3)cc21` (centres undefined), for which the RAM network inhibition is 3.36%.
`Cc1cc(NC(=O)CN2CCCCC2C)nc2c1c(=O)oc1ccccc12` (centres undefined): the RAM network inhibition was 0.77%.
With `Cc1cc(NC(=O)C2CC(c3ccc(F)cc3)=NO2)n(-c2ccccc2)n1` (centres undefined) the figure was -1.56%.
The value for `O=C(Nc1ncc(Br)s1)C(Cc1ccccc1)n1cccc1` (centres undefined) was -0.21%; that for `COC(=O)C1CCN(C(=O)c2ccc(Cl)c(S(=O)(=O)NCc3cccnc3)c2)CC1` was 2.3%; that for `CCOC(=O)c1ccc(NC2c3ccccc3C(=O)N2c2cccnc2)cc1` (centres undefined) was 2.21%.
The value for `C=CCOC(=O)C1=C(C)NC(=O)NC1c1ccc(OC(=O)c2ccco2)c(OC)c1` (centres undefined) was 2.71%.
